Compound activity (PubChem BioAssay)
SRC3 TRFRET art: TR-FRET artefact, counter-screen to PPARgamma/SRC-3 agonist assay | PPARgamma/SRC-3 format; stronger effect = higher value | TR-FRET ratio at 8 µM | 99,000 compounds, 0.39% hits
PPARg SRC1 recr: promotes SRC-1 coactivator recruitment by human PPARgamma | PPARgamma-SRC-1 coactivator recruitment biochemical assay | activation, % at 8 µM | 200,000 compounds, 0.41% hits | AID 631 | P37231; in the data active means activation above about 19%
Target sequence (P37231 whole entry, looked up): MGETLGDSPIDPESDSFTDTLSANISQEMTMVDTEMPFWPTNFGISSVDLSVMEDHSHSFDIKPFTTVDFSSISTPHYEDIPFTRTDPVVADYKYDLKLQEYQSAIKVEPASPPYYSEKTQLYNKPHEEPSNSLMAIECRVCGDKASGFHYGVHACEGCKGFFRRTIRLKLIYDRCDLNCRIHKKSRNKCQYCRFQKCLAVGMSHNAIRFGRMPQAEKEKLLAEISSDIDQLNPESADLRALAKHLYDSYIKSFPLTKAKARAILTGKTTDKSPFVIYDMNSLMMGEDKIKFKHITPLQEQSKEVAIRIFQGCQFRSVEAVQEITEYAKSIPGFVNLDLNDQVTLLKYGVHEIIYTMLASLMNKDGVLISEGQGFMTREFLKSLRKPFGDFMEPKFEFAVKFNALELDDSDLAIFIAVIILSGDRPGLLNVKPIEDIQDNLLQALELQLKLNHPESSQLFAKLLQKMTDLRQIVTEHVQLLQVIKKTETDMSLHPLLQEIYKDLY
PPARg SRC-2 ag: agonists of SRC-2 recruitment by human PPARgamma. P37231. PPARgamma LBD-SRC-2 recruitment, biochemical. activation, % at 8 µM. 200,000 compounds, 0.34% hits. AID 1032; in the data active means activation above about 22%
SRC2 TRFRET art: flags TR-FRET format artefacts in PPARgamma SRC-2 recruitment agonist screen. TR-FRET artefact counter-screen; stronger effect = higher value. 200,000 compounds, 0.4% hits. TR-FRET ratio at 8 µM. AID 1049
PPARg SRC3 recr: PPARgamma-driven SRC-3 recruitment agonism. biochemical PPARgamma/SRC-3 coactivator recruitment assay. activation, % at 8 µM. 200,000 compounds, 0.26% hits; in the data active means activation above about 23%
SRC1 TRFRET art: flags TR-FRET format artefacts in PPARgamma SRC-1 recruitment agonist screen | TR-FRET detection artefact counter-screen, emission ratio; stronger effect = higher value | TR-FRET ratio at 8 µM | 99,000 compounds, 0.34% hits | AID 1051; in the data active means TR-FRET ratio above about 2300
Each line names hits and unclear results; the compound was inactive in the other large screens. Hits are enriched below; roughly 0.84% of the tested compounds scored in any of these assays. Unless noted, no stated cut-off is given here; in the data, active means TR-FRET ratio above about 2000; inactive means the rest.

COc1ccccc1OC(=O)CCN1c2ccccc2Sc2ccccc21	SRC3 TRFRET art 2481
O=C(O)COC(=O)C1C(c2ccccc2)C(C(=O)O)C1c1ccccc1 (stereo unspecified)	none
CC(/C=N/NC(=O)NC1CCCCC1)=C\c1ccccc1	SRC2 TRFRET art 2081
CCOc1ccccc1NC(=S)Nc1ccc(S(N)(=O)=O)cc1	none
CC(=O)c1c(N2CCN(c3ccc(F)cc3)CC2)nc(=S)n(Cc2ccccc2)c1C	SRC3 TRFRET art 2117
Fc1ccccc1CSc1nc2ncc(Br)cc2[nH]1	PPARg SRC-2 ag 24 (no result: SRC3 TRFRET art, SRC1 TRFRET art)
COc1cccc(/C=N/NC(=O)c2csc(-n3nc(C)cc3C(F)(F)F)n2)c1	PPARg SRC3 recr 27 (no result: SRC3 TRFRET art, SRC1 TRFRET art)
CC(=O)Nc1nc(C)c(C(C)=O)s1	none (no result: SRC3 TRFRET art, SRC1 TRFRET art)
Cc1cc(C)c(C#N)c(N)n1	none
O=C(NCCCN1CCCC1=O)c1ccc2c(c1)ncn2C1CCCCC1	PPARg SRC-2 ag 22.0
COc1ccccc1NC(=O)C1=C(C)NC(SCC(=O)c2ccc(C)cc2)=C(C#N)C1c1ccco1 (stereo unspecified)	SRC2 TRFRET art 2554 (no result: SRC3 TRFRET art, SRC1 TRFRET art)
Cc1cc(C)c2nc(SCC(=O)Nc3ccc(S(=O)(=O)N4CCCC4)cc3)c(C)cc2c1	SRC2 TRFRET art 1973 (no result: SRC3 TRFRET art, SRC1 TRFRET art)
CN1CCN(C(=O)CC2(CC(=O)O)CCCC2)CC1	none
CCN(CC)C(=O)c1cn(-c2ccccc2)nc1-c1ccc2c(c1)OCCO2	SRC2 TRFRET art 1980
CC(C)NC(=O)NC(=O)CSc1ccccc1F	SRC3 TRFRET art 3589, PPARg SRC3 recr 38
COc1ccc(-c2csc(N(Cc3ccccc3)C(=O)COc3ccc(Cl)cc3)n2)cc1	none (no result: SRC3 TRFRET art, SRC1 TRFRET art)
c1ccc2c(c1)CC/C2=N/Nc1nc2ccccc2[nH]1	PPARg SRC1 recr 22
O=C(CCc1nnc(-c2ccccc2)o1)NCC1CCN(C2CCCC2)CC1	none
COc1cc(OC)cc(C(=O)N[C@H](C(=O)NCc2ccco2)C(C)C)c1	none
CCOC(=O)c1c(NC(=O)CSc2nc3ccccc3s2)sc(C(C)=O)c1C	SRC2 TRFRET art 2122 (no result: SRC3 TRFRET art, SRC1 TRFRET art)
Cc1ccn2c(Nc3ccccc3C)c(-c3cccnc3)nc2c1	none
O=C(COC(=O)c1ccc(S(=O)(=O)N2CCOCC2)cc1)Nc1nc(-c2ccccc2)cs1	none (no result: SRC3 TRFRET art, SRC1 TRFRET art)
CC(C)Cc1c2c([nH]c(=S)c1C#N)CCCC2	none
CC(Nc1[nH]c(=O)n(C)c(=O)c1N=O)c1ccccc1 (stereo unspecified)	none
S=C(NCc1ccc(Cl)cc1Cl)Nc1ccccc1	PPARg SRC3 recr 22.5
Cc1cc(SCC(=O)c2cc3ccccc3o2)nc2ccccc12	SRC2 TRFRET art 2575 (no result: SRC3 TRFRET art, SRC1 TRFRET art)
COc1ccc(C2CC(c3ccccc3)=NN2C(=O)COC(=O)c2cccc(S(=O)(=O)N3CCOCC3)c2)cc1 (stereo unspecified)	SRC3 TRFRET art 2328, SRC2 TRFRET art 2061, SRC1 TRFRET art 2459
Cc1c(C(=O)Nc2nccs2)sc2nc(-c3cccs3)cc(C(F)(F)F)c12	SRC2 TRFRET art 2020 (no result: SRC3 TRFRET art, SRC1 TRFRET art)
COc1cc(OC)cc(C(=O)NCC(=O)OCC(=O)c2ccc3c(c2)-c2ccccc2C3)c1	SRC3 TRFRET art 2602, SRC2 TRFRET art 2065
O=C(COc1ccc(Cl)cc1)Nc1nc(-c2ccc(S(=O)(=O)N3CCOCC3)cc2)cs1	SRC2 TRFRET art 2847 (no result: SRC3 TRFRET art, SRC1 TRFRET art)
CCCCOC(=O)CSc1nc(N)c(C#N)c(-c2ccc(OCC)cc2)c1C#N	PPARg SRC1 recr 56.4 (no result: SRC3 TRFRET art, SRC1 TRFRET art)
C=CCNC(=O)COC(=O)c1cccnc1Nc1ccccc1F	none
COc1ccc(NC(=O)NCc2ccc3c(c2)OCO3)cc1	none
CCOC(=O)c1nn(-c2cccc(C)c2)c2nnc(Cc3ccc(C)cc3)c(=O)n12	none
CCOC(=O)c1sc2nc(Cc3ccc(Cl)cc3)[nH]c(=S)c2c1C	none
CCOC(=O)C(Cc1ccc(Cl)cc1Cl)c1ccno1 (stereo unspecified)	none
Cc1cc(NC(=O)CSc2nc3cc(Cl)ccc3s2)no1	none (no result: SRC3 TRFRET art, SRC1 TRFRET art)
Nc1nccc(-c2cccs2)n1	SRC2 TRFRET art 2014
O=[N+]([O-])c1cccc(/C=N/NS(=O)(=O)c2ccccc2)c1	none
O=C(CSc1nnc2c3ccccc3c3ccccc3c2n1)Nc1ccccc1	PPARg SRC1 recr 64.0 (no result: SRC3 TRFRET art, SRC1 TRFRET art)
CC1CCN(S(=O)(=O)c2ccc(C(=O)Nc3sccc3C(N)=O)cc2)CC1	PPARg SRC1 recr 29 (no result: SRC3 TRFRET art, SRC1 TRFRET art)
